Data published in publication PMC3218832.

Assays:
Assay in all cases: protein binding microarray; high values mean tight binding
Conditions in all cases: dsDNA, one strand shown
[1] = target: RELARELA (p65 homodimer) (Homo sapiens, UniProt Q04206 1-307)
[2] = target: p50p50 homodimer (Homo sapiens, UniProt P19838 7-356)
[3] = target: T1, p52p52 homodimer (Homo sapiens, UniProt Q00653 4-332)
T1 sequence: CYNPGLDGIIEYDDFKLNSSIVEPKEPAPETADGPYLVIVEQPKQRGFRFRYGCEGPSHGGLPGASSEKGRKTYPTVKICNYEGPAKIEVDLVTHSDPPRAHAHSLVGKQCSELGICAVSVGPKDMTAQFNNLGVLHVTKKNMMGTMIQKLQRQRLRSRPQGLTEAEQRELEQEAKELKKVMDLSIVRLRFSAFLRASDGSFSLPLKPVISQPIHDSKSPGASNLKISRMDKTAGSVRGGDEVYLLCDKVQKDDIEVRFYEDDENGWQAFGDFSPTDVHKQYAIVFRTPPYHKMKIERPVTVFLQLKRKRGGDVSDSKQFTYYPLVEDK

[4] = target: RELA (p65) subunit of heterodimer;p50 subunit (Homo sapiens;Homo sapiens, UniProt Q04206;P19838 1-307;7-356)
Sequence of RELA (p65) subunit of heterodimer;p50 subunit (Q04206 1-307, chain 1 of 2): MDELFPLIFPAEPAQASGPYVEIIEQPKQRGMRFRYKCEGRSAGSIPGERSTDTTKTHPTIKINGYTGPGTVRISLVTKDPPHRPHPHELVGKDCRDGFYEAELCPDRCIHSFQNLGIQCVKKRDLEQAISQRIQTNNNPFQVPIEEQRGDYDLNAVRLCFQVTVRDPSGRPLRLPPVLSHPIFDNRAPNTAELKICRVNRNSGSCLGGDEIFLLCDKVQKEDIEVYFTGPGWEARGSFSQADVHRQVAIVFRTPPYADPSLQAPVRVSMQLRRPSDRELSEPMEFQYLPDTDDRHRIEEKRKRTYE
Sequence of RELA (p65) subunit of heterodimer;p50 subunit (P19838 7-356, chain 2 of 2): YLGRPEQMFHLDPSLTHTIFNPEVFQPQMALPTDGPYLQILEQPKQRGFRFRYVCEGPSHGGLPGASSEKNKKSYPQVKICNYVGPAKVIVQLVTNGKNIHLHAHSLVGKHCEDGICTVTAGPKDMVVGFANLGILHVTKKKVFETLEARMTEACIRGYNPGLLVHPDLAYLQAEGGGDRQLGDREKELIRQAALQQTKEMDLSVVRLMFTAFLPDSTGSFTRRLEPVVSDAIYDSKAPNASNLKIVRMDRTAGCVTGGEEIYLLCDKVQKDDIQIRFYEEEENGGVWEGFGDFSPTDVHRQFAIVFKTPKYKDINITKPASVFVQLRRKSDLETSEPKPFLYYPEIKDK

[5] = target: RELA (p65) subunit of heterodimer;p52 subunit (Homo sapiens;Homo sapiens, UniProt Q04206;Q00653 1-307;4-332)
[6] = target: RELB subunit;p50 subunit (Homo sapiens;Homo sapiens, UniProt Q01201;P19838 120-401;7-356)
[7] = target: T2, RELB subunit;p52 subunit (Homo sapiens;Homo sapiens, UniProt Q01201;Q00653 120-401;4-332)
T2 sequence 1: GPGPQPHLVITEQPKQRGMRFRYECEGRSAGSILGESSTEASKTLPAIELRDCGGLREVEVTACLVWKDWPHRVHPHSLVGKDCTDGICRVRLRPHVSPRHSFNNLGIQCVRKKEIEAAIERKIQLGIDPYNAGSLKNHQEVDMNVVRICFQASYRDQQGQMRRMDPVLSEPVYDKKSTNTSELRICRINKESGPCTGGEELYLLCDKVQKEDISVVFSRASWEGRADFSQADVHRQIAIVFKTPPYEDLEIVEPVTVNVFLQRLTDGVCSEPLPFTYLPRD
T2 sequence 2: T1 sequence

[8] = target: C-Rel subunit;p50 subunit (Homo sapiens;Homo sapiens, UniProt Q04864;P19838 1-285;7-356)
[9] = target: T3, C-Rel subunit;p52 subunit (Homo sapiens;Homo sapiens, UniProt Q04864;Q00653 1-285;4-332)
T3 sequence 1: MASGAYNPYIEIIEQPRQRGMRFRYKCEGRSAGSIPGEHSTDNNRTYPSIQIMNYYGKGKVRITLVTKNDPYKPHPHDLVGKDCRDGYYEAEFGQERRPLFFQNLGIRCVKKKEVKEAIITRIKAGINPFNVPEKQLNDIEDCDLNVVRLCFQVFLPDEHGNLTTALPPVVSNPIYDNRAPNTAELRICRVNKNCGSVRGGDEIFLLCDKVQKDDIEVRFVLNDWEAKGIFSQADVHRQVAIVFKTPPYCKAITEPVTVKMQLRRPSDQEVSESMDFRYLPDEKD
T3 sequence 2: T1 sequence

Sequence of RELARELA (p65 homodimer) (Q04206 1-307): as the sequence (Q04206 1-307, chain 1 of 2) above
Sequence of p50p50 homodimer (P19838 7-356): as the sequence (P19838 7-356, chain 2 of 2) above

Sequence	binding signal [1]	binding signal [2]	binding signal [3]	binding signal [4]	binding signal [5]	binding signal [6]	binding signal [7]	binding signal [8]	binding signal [9]
GAATATCCCCC	0.817 z-score	1.35 z-score	1.71 z-score	1.94 z-score	1.64 z-score	1.97 z-score	1.9 z-score	1.33 z-score	1.58 z-score
GGATTGTTCCC	0.75 z-score	-0.265 z-score	-0.233 z-score	-0.0316 z-score	-0.0574 z-score	-0.257 z-score	-0.307 z-score	0.0336 z-score	0.152 z-score
CAGTGGGTCCT	-0.388 z-score	-1.79 z-score	-0.509 z-score	-1.1 z-score	-0.79 z-score	-0.698 z-score	-0.708 z-score	-1.36 z-score	-1.08 z-score
AAGGACGCCCT	-0.995 z-score	-2.2 z-score	-0.8 z-score	-0.915 z-score	-0.945 z-score	-1.1 z-score	-0.803 z-score	-1.23 z-score	-0.928 z-score
GAGAGTATCCC	-0.187 z-score	-0.91 z-score	-0.43 z-score	-0.602 z-score	-0.673 z-score	-0.546 z-score	-0.687 z-score	-0.656 z-score	-0.641 z-score
CAGGGCCTCCC	-0.644 z-score	-0.933 z-score	-0.467 z-score	-0.699 z-score	-0.636 z-score	-0.64 z-score	-0.746 z-score	-0.529 z-score	-0.502 z-score
CGGGGACCCCT	-0.0408 z-score	0.724 z-score	0.639 z-score	0.43 z-score	0.693 z-score	0.578 z-score	0.906 z-score	0.478 z-score	-0.0336 z-score
AAAGGATCCCT	-0.446 z-score	-0.455 z-score	-0.198 z-score	-0.582 z-score	-0.469 z-score	-0.388 z-score	-0.424 z-score	-0.748 z-score	-0.634 z-score
CGATAATTCCC	2.04 z-score	0.948 z-score	0.738 z-score	1.43 z-score	0.974 z-score	0.871 z-score	0.87 z-score	1.51 z-score	1.12 z-score
CGGGTTACCCT	0.242 z-score	-0.264 z-score	-0.0855 z-score	-0.112 z-score	-0.124 z-score	0.063 z-score	-0.22 z-score	-0.0809 z-score	-0.0258 z-score
AGGTGTCCCCC	0.286 z-score	1.17 z-score	0.966 z-score	1.2 z-score	1.19 z-score	1.21 z-score	1.46 z-score	1.14 z-score	1.02 z-score
AAAGACGCCCC	-0.195 z-score	0.408 z-score	0.153 z-score	0.135 z-score	0.105 z-score	0.331 z-score	0.432 z-score	0.326 z-score	-0.126 z-score
AGGTTTGTCCC	1.29 z-score	0.56 z-score	0.82 z-score	0.878 z-score	0.918 z-score	0.602 z-score	0.621 z-score	0.937 z-score	0.735 z-score
AAGTGTATCCC	-0.0644 z-score	-0.719 z-score	-0.379 z-score	-0.553 z-score	-0.504 z-score	-0.584 z-score	-0.4 z-score	-0.695 z-score	-0.382 z-score
AAGTTTCTCCC	0.793 z-score	0.601 z-score	0.198 z-score	0.383 z-score	0.17 z-score	0.576 z-score	0.357 z-score	0.423 z-score	0.189 z-score
GGATTTTCCCC	3.79 z-score	1.16 z-score	2.75 z-score	2.27 z-score	2.49 z-score	2.15 z-score	2.39 z-score	1.94 z-score	2.19 z-score
AAGAGTACCCT	-0.409 z-score	0.828 z-score	0.248 z-score	0.398 z-score	0.224 z-score	0.66 z-score	0.374 z-score	0.116 z-score	0.104 z-score
CGATGGGCCCT	-0.936 z-score	-1.43 z-score	-0.601 z-score	-0.968 z-score	-0.798 z-score	-0.95 z-score	-0.85 z-score	-1.73 z-score	-0.583 z-score
GGATGCATCCC	-0.168 z-score	-0.953 z-score	-0.436 z-score	-0.723 z-score	-0.685 z-score	-0.7 z-score	-0.821 z-score	-1.05 z-score	-0.672 z-score
CAGTAGCTCCT	-0.468 z-score	-1.98 z-score	-0.806 z-score	-1.09 z-score	-1.13 z-score	-1.24 z-score	-1.1 z-score	-1.72 z-score	-1.02 z-score
GAGGTGGTCCT	-0.284 z-score	-0.198 z-score	-0.03 z-score	-0.746 z-score	-0.496 z-score	-0.46 z-score	-0.352 z-score	-1.08 z-score	-0.521 z-score
CGAGACGCCCC	-0.513 z-score	0.148 z-score	-0.0437 z-score	0.0369 z-score	-0.155 z-score	0.237 z-score	0.231 z-score	0.27 z-score	-0.0784 z-score
CAGGTGCTCCT	-0.953 z-score	-0.0506 z-score	0.0612 z-score	-0.571 z-score	-0.266 z-score	-0.45 z-score	-0.443 z-score	-1.31 z-score	-0.565 z-score
GGATTCATCCT	-0.727 z-score	-2.29 z-score	-0.817 z-score	-1.18 z-score	-0.991 z-score	-1.18 z-score	-0.967 z-score	-1.49 z-score	-0.792 z-score
GAGAGTTCCCC	1.61 z-score	1.06 z-score	1.71 z-score	1.77 z-score	1.55 z-score	1.7 z-score	1.62 z-score	1.21 z-score	1.67 z-score
GAGATTACCCT	0.00649 z-score	0.801 z-score	0.46 z-score	0.604 z-score	0.372 z-score	0.519 z-score	0.477 z-score	0.426 z-score	0.377 z-score
AAGTTAGTCCT	-0.0878 z-score	-1.56 z-score	-0.552 z-score	-1.02 z-score	-0.842 z-score	-1.03 z-score	-0.752 z-score	-1 z-score	-0.837 z-score
GAAGATTTCCT	0.421 z-score	-0.715 z-score	-0.513 z-score	-0.241 z-score	-0.568 z-score	-0.764 z-score	-0.77 z-score	-0.169 z-score	-0.383 z-score
AGGTAGGCCCT	-0.932 z-score	-0.756 z-score	-0.535 z-score	-0.978 z-score	-0.63 z-score	-0.647 z-score	-0.561 z-score	-1.13 z-score	-0.598 z-score
CAGGAACTCCC	1.07 z-score	0.648 z-score	0.144 z-score	0.636 z-score	0.288 z-score	0.322 z-score	0.116 z-score	0.424 z-score	0.208 z-score
